Several values for one entry are separate records, joined by “and”; a condition that tells them apart may be missing. Equal values may be shown once. Screen size: about 360,000 compounds; about 2,400 (0.67%) were called active. The sample as a whole holds a higher share of actives than the screen did. A number with no mark means an inactive call.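 How the source made its calls: active means inhibition above about 55% (limit read from the data); inconclusive means no clear call, values can overlap the other calls; inactive means the rest.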
Experiment: LAMP-1 surface exposure blockers, TALL-104 cells – cell-based, flow cytometry, MLPCN library, primary screen (AID 651702)
Conditions: TALL-104 LAMP-1 surface exposure, at 10 µM, active compounds read high, cells stimulated with thapsigargin and PMA

Compound | inhibition
O=C(CSc1nnc(-c2ccoc2)o1)N1CCOCC1 | -6.6%
COc1ccccc1CN1CCN(Cc2cc(OC)c(OC)cc2OC)CC1 | 4.3%
O=c1[nH]c(=S)[nH]c(O)c1/C=C1\C=Nc2ccccc21 | -1.2%
CCc1cc(C(=O)N(CC)CC(=O)Nc2c(F)cccc2F)sc1C | 18.1%
Cc1oc(-c2cccc(Cl)c2)[n+]([O-])c1C | 8%
COc1ccc(S(=O)(=O)N2CCN(CC(=O)N3c4ccccc4CC3C)CC2)cc1OC (configuration not stated) | 6.4%
Cc1cc(C)cc(N(CC(=O)NCCSCc2ccco2)S(C)(=O)=O)c1 | -4.7%
O=C(Cn1nnc(-c2ccc(CN3CCOCC3)cc2)n1)NC1CCCCC1 | -4.2%
Cc1ccc(NC(=S)N2CCCC(c3ccccc3)=N2)cc1 | 2.5%
CCOC(=O)N1CCN(c2cc(C)c([N+](=O)[O-])cc2F)CC1 | -1%
COc1ccc(NC(=O)/C(Cl)=C(/Cl)S(=O)Cc2ccc(C)cc2)cn1 (configuration not stated) | 103% (active)
Cc1ccc2[nH]cc(CCNC(=O)C3CCCCC3)c2c1 | -2.8%
CC(=O)NCC(=O)N(Cc1ccco1)C1(C(=O)NC2CCCC2)CCCCC1 | 4.1%
CCOc1cc(/C=N/NC(=O)c2c(C)nc3ccc(Cl)cn23)ccc1O | 3.8%
Cc1cc(NC(=O)CS(=O)(=O)c2cn(C)c3ccccc23)no1 | -1.6%
Brc1ccccc1C1Nc2cccc3cccc(c23)N1 | 72.2% (active)
Cc1cccc(C)c1NC(=O)CCS(=O)(=O)c1cccc2nsnc12 | -2.7%
O=C(NCc1cccc(C(F)(F)F)c1)c1ccc2sc(COCCO)nc2c1 | 2.2%
CCCCCCCCCCOC(=O)Cn1c(COc2ccc(C)cc2)[n+](C)c2ccccc21 | 79.9% (active)

Compound | inhibition
CCOc1ccc(/C=C/C(=O)OCC(=O)c2ccccc2OC)cc1OC | -4.4%
CCCCCn1c(=O)[nH]c2cc(C(=O)NCCCN3CCCCC3C)ccc2c1=O (configuration not stated) | -0.7%
Cn1cnc(S(=O)(=O)Nc2ccc3c(c2)OCCO3)c1 | 5.9%
Cc1nc2ccc(C(=O)N(C)CC3CCCN(CCc4ccc(Cl)cc4)C3)cc2[nH]1 (configuration not stated) | 6.7%
O=C(CCc1nnc2ccc(NCc3ccccc3Cl)nn12)NCC1CCN(C2CCCC2)C1 (configuration not stated) | -2.5%
CCCN(CC1CC1)C(=S)NC(=O)c1ccccc1Br | -2.1%
O=C(c1n[nH]c2c1CCC2)N1CCCC(Nc2cccc(F)c2)C1 (configuration not stated) | -7.9%
O=C(O)Cc1csc(-c2cccc(Oc3ccccc3)c2)n1 | -3.1% and -3.3%
O=C(NCC1CCCO1)C(C(=O)c1ccccc1)n1cc(Cl)ccc1=O (configuration not stated) | 1.4%
Cc1cccc(-c2nc3ccc(C(=O)NCCN4CCN(C)CC4)cc3nc2-c2cccc(C)c2)c1 | 57.4% (active)
O=[N+]([O-])/C=C/c1ccc2c(ccn2Cc2ccccc2)c1 | 79.9% (active)
Cc1cccc(N(C)C(=O)c2cc(S(=O)(=O)N3CCCCC3)c[nH]2)c1 | -3.8%
Cc1nc2c(C(=O)NCc3ccc4c(c3)OCO4)c[nH]n2c(=O)c1Cc1ccccc1F | -2.7%
CCCN(CCC)c1nc2c(C)cccn2c(=O)c1/C=C1/SC(=S)N(Cc2ccco2)C1=O | 57.2% (active)
C#CCN1CC(C)/C(=N/O)CC1C (configuration not stated) | 0.9%
COc1ccc(C2CC(c3cccs3)=NN2c2nc(C)c(C(C)=O)s2)cc1OC (configuration not stated) | 87.5% (active)
COc1ccc(-c2cc(NC=O)c3ncc(-c4cc(OC)c(OC)c(OC)c4)n3c2)c(OC)c1 | 28.6%
COc1ccc(OCc2nnc3n2N=C(c2ccccc2)C(CC(=O)O)S3)cc1 (configuration not stated) | 32.9%
Cc1ccc(NC(=O)Nc2cc(-c3ccccc3)nn2C)cc1Cl | 3%

Compound | inhibition
COc1ccccc1Nc1nnc(SC(C)C(=O)NC2CC2)s1 (configuration not stated) | 1.8%
COc1ccc(C(O)C(O)(C(=O)OC(C)C)c2ccc(C)cc2)cc1 (configuration not stated) | -2.2%
COc1cc(Br)c(-c2sc(Nc3ccccc3)n[n+]2-c2ccccc2)cc1OC | -3.6%
CCN(CC)S(=O)(=O)c1ccc(NC(=O)CN(c2cccc(F)c2)S(C)(=O)=O)cc1 | -6%
CC(C)c1ccc(-c2nn[nH]n2)cc1 | 21.6%
CCOc1ccccc1Nc1nnc(SCC(=O)NCC2CCCO2)s1 (configuration not stated) | -20.1%
Cc1ccc(C(=O)O)cc1-c1ccc(/C=C2\SC(=O)N(CC(=O)Nc3ccc4c(c3)OCO4)C2=O)o1 | -0.4%
CC(O)CN(Cc1ccc(Cl)cc1)CC(C)O (configuration not stated) | 0.5%
CCCCCC(O)(CCN1CCCCC1)c1ccccc1 (configuration not stated) | 1.7%
COc1ccc(CC(=O)N[C@@H]2c3cc(OC)c(OC)cc3C[C@H]2OCc2ccccc2)cc1 | -2.2%
O=C(Nc1ccc(Cl)cn1)c1ccccc1-c1ccccc1 | -5.1%
O=S(=O)(NCC1CC1)c1ccc(F)c(Cl)c1 | -8.8%
O=C(NCc1cccs1)c1ccc(Br)o1 | -0.6%
Cc1cccc(C)c1NC(=O)COC(=O)c1ccccc1O | -9.6%
CC1CCCN(CC(=O)Nc2cc(Cl)ccc2Oc2ccccc2)C1 (configuration not stated) | 96.4% (active)
Cc1ccccc1CN1C[C@@H]2C[C@@H](c3cn(C)nc3-c3ccccc3)N3CCC[C@@]23C1=O | 82.4% (active)
Cc1cccn2c(CNCC(C)Oc3cccnc3)c(C(=O)N3CCOCC3)nc12 (configuration not stated) | -5%
COc1ccccc1C1=Nc2cccc3cccc(c23)N1 | 65.7% (active)
COc1ccccc1NC(=O)C(C)OC(=O)c1ccc(-n2cnnn2)cc1 (configuration not stated) | 2.1%

Reference: PubChem BioAssay AID651702 (NMMLSC, 2012)
